# Most compounds without a hit are left out; they make up all but 19% or so of the library.
# RORg inh = qHTS for inhibitors of ROR gamma transcriptional activity. Nuclear receptor ROR-gamma (Mus musculus), P51450. Drosophila S2 Gal4-RORgamma UAS-luciferase reporter, 20 h. Potency, µM (series often up to 53.6 µM), usual class: inhibitors. 310,000 compounds, 5.4% hits. AID 2551, 2010; also: nearly all actives have a fitted effect of over 60% in size
# Target sequence (P51450 whole entry, looked up, the tested form may be a part): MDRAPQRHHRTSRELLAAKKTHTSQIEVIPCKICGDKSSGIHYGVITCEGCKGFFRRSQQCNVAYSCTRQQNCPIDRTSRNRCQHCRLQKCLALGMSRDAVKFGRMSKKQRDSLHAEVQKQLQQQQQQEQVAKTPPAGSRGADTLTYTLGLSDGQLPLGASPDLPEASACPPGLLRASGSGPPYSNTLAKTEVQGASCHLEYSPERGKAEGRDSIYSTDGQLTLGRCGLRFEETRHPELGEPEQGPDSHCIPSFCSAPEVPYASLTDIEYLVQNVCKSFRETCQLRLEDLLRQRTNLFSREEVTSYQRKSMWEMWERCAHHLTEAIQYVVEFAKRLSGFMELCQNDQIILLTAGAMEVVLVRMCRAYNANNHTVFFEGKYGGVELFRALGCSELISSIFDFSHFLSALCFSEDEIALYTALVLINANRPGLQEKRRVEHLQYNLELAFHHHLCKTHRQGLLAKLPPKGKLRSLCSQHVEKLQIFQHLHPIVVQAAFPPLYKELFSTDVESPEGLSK
#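 Compounds are pin-transferred onto Drosophila Schneider cells expressing a copper-inducible Gal4–ROR gamma transactivation domain fusion. After 1 hr, copper sulfate is added to 700 uM final; luciferase is read 20 hr later.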
# TDP1 block = qHTS Assay for Inhibitors of Tyrosyl-DNA Phosphodiesterase (TDP1); 350,000 compounds, 0.28% hits; Tyrosyl-DNA phosphodiesterase 1 (Homo sapiens), Q9NUW8; AID 485290, 2010; Potency, µM (top dose mostly 130 µM), most hits filed as inhibitors; recombinant TDP1, AlphaScreen DNA substrate cleavage; also: nearly all actives have a fitted effect of over 40% in size
#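 Recombinant human Tdp1 (E. coli-expressed, 1 nM final) preincubated with compounds 15 min at room temperature, then 5'-biotin/3'-phosphotyrosine-FITC DNA substrate (15 nM final) added for 5 min. AlphaScreen beads (10 ug/ml final) added 10 min; cleavage lowers signal.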
# TDP1 cell noCPT = qHTS for Inhibitors of human tyrosyl-DNA phosphodiesterase 1 (TDP1): qHTS in cells in absence of CPT. DT40 Tdp1-/- hTDP1 cells, no CPT, ATP luminescence, 48 h. Potency, µM (series often up to 46.2 µM), most hits filed as inhibitors. 420,000 compounds, 15% hits. AID 686978, 2013; also: nearly all actives have a fitted effect of over 55% in size
#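 Stably hTDP1-transfected Tdp1-null chicken DT40 cells were treated with library compounds minus camptothecin and grown for at least 48 hr at 37 °C, after which cellular ATP was quantified by luminescence.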
# DT40 TDP1 CPT = qHTS for Inhibitors of human tyrosyl-DNA phosphodiesterase 1 (TDP1): qHTS in cells in presence of CPT | AID 686979, 2013 | Potency, µM (series often up to 46.2 µM), actives largely listed as inhibitors | 420,000 compounds, 12% hits | chicken DT40 Tdp1-/-;hTDP1 cells + 20 nM CPT, ATP luminescence, 48 h; also: nearly all actives have a fitted effect of over 55% in size
#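 Chicken DT40 Tdp1-/- cells stably complemented with human TDP1 were seeded at 400 cells/well in medium containing 20 nM camptothecin, exposed to pin-transferred compounds, and grown at 37 °C for at least 48 hr. Viability was read as ATP luminescence.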
# VP16 counter = VP16 counterscreen qHTS for inhibitors of ROR gamma transcriptional activity; Drosophila S2 Gal4-VP16 UAS-luciferase, luminescence, 20 h; Potency, µM (titrated, usually from 53.6 µM), hits mostly inhibitors; 310,000 compounds, 3.5% hits;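 also: Gal4-VP16 expression switched on by copper sulfate through the metallothionein promoter; nearly all actives have a fitted effect of over 50% in size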
# Hits are given with their value; - = inactive; ? = inconclusive; . = not tested or not shown; ! = not confirmed by another sample; [ ] = another dose, or the depositor's remark. Calls follow the shape of the dose curve; as a rule, active = well fitted curve in the direction sought with a large enough effect; inconclusive = small, poorly fitted or top-dose-only effect, or another doubt; inactive = no such curve, though single readings can be large; an effect the other way counts as inactive or inconclusive.
SMILES,RORg inh,TDP1 block,TDP1 cell noCPT,DT40 TDP1 CPT,VP16 counter
CCCCNC(=O)C1=C(N)C(C(=O)Nc2ccc(C)c(S(=O)(=O)N3CCCCC3)c2)SC1=Nc1ccc(C)cc1C (configuration not stated),-,-,23µM,23µM,?
O=C(CNC(=O)c1nn(Cc2ccccc2)c(=O)c2ccccc12)Nc1ccc(F)c(F)c1F,.,-,-,-,.
O=C(NCCS(=O)(=O)NCCc1ccccc1)c1ccc2c(c1)OCO2,.,.,-,-,.
CC(=O)c1cccc(NC(=O)c2nc(-c3ccccc3)n(-c3ccccc3)n2)c1,.,-,10.3µM,20.6µM,.
COc1cc(-c2nnc(-c3ccc(N4CCOCC4)cc3)o2)cc(OC)c1OC,-,-,5.8µM,6.5µM,-
Oc1cccc(C(Nc2nccs2)c2ccc3cccnc3c2O)c1 (configuration not stated),1.4µM,-,4.6µM,3.7µM,3.5µM
N#CC(C(=O)NCCc1ccccc1)c1nc2ccccc2nc1N1CCCCC1 (configuration not stated),-,-,-,20.6µM,-
O=C(C1CCCN(c2ncnc3c2nc2n3CCCCC2)C1)N1CCN(c2ccccc2F)CC1 (configuration not stated),?,-,9.2µM,?,-
COC(=O)c1ccc(NC(=S)NC2CC3CCC2C3)cc1 (configuration not stated),11µM,-,21µM,18µM,?
COc1ccc(NC(=O)CC(C)C)c(OC)c1,-,-,-,-,-
N#Cc1cc(Sc2ccccn2)c([N+](=O)[O-])cc1C#N,-,-,-,?,-
O=C(Oc1c(-c2ccccc2)c(=O)n2c3c(cccc13)CC2)c1ccc(Cl)cc1,-,-,20.6µM,-,-
CN(C(=O)c1cccc(NC(=O)Cc2cccc([N+](=O)[O-])c2)c1)C1CC1,.,-,-,-,.
CCC1C(=O)NCCN1Cc1ccc2c(c1)CN(Cc1cc(OC)c3c(c1)OCO3)CCO2 (configuration not stated),.,.,?,-[9.04 µM],.
C[C@]12CC[C@H](O)C[C@@H]1CC[C@@H]1[C@@H]2CC[C@@]2(C)[C@H]1CCC(=O)[C@]21CCCO1,.,-,?,?,.
c1ccc(NC2=NCCCCS2)cc1,-,-,-,-,-
C=CCn1c(O)c(C2=c3ccccc3=NC2=O)c2ccccc21,4.5µM,.,4.1µM,?,4µM
NCc1csc(Nc2ccc(C(=O)c3ccccc3)cc2)n1,.,.,1µM,0.92µM,.
O=C1NC(=S)S/C1=C\c1ccc2ccccc2c1,-,.,21µM,?,-
Cc1ccc2[nH]c(=O)c3cc(C(=O)NC4CCC(C)CC4)sc3c2c1 (configuration not stated),.,-,-,-,.
Cc1ccc(C2=NS(=O)(=O)N(C)C(C(=O)N3CCOCC3)=C2)cc1,-,.,-,-,-
COc1ccc(CNC(=O)c2c(N)n(CCCN3CCOCC3)c3nc4ccccc4nc23)cc1,?,-,?,?,?
CCOc1ccc(S(=O)(=O)N(C(C)=O)c2ccc3oc(C)c(C(=O)OC)c3c2)cc1,.,.,0.581µM,1.3µM,.
O=C(NCCc1ccccn1)C1CC(=O)N(Cc2ccccc2Cl)C1 (configuration not stated),-,-,-,-,-
CSCC[C@H](NC(=O)CNC(=O)CNC(=O)[C@H](CO)NC(=O)[C@H](CCCNC(=N)N)NC(=O)[C@H](CO)NC(=O)[C@H](CC(C)C)NC(=O)[C@H](CC(C)C)NC(=O)CNC(=O)[C@H](C)NC(=O)[C@H](CC(C)C)NC(=O)[C@H](CCCNC(=N)N)NC(=O)[C@H](Cc1cnc[nH]1)NC(=O)[C@@H](NC(=O)[C@@H](N)C(C)C)[C@@H](C)O)C(=O)N[C@H](C(=O)N[C@@H](CCCCN)C(=O)N[C@@H](CO)C(=O)N[C@@H](CC(N)=O)C(=O)N[C@@H](Cc1ccccc1)C(=O)N[C@H](C(=O)N1CCC[C@H]1C(=O)N[C@H](C(=O)N[C@@H](CC(N)=O)C(=O)N[C@H](C(=O)NCC(=O)N[C@@H](CO)C(=O)N[C@@H](CCCCN)C(=O)N[C@@H](C)C(=O)N[C@@H](Cc1ccccc1)C(N)=O)C(C)C)[C@@H](C)O)C(C)C)C(C)C,-,-,.,.,-
SMILES,RORg inh,TDP1 block,TDP1 cell noCPT,DT40 TDP1 CPT,VP16 counter
O=C(COc1ccc(Br)cc1CNC1CCCC1)Nc1ccccc1,?,-,18µM,?,-
CCN(CC)Cc1c(O)c(Cl)cc2c(C)cc(=O)oc12,-,13µM,-,-,-
CCN(CC(=O)Nc1ccccc1Br)Cc1nc2ccccc2c(=O)[nH]1,11.2µM,-,?,?,?
COc1ccc(C)cc1S(=O)(=O)Nc1ccncc1,-,-,-,-,-
Cc1ccc(S(=O)(=O)N2CCC(C(=O)NCC3CCCCC3)CC2)cc1,-,-,-,-,-
CCN1C(=NCc2ccc(OC)cc2)N[C@@H](c2ccccc2)C(C(=O)OC)=C1C,-,.,?,?,-

# Assay outcomes deposited in PubChem BioAssay by National Center for Advancing Translational Sciences (NCATS).
